MRP resist rev = reverses drug resistance mediated by MRP. H69AR cells + 2 uM doxorubicin, CellTiter-Glo, 72 h. differential viability (reversal), % at 10 µM. 0.04% of 85,000 active;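 active means viability drop by adding the cancer drug above about 55%, with treated viability meeting a 40% cutoff, limit read from the data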;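 further: larger differential means the compound sensitizes cells more to doxorubicin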
CYP2C9 activ = CYP2C9 (human) activation | recombinant CYP2C9, luciferin-H conversion, luminescence; hits give high values; factor 1 = untreated enzyme, 0 = blocked | activation factor at 5 µM | 1.4% of 96,000 active;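 active means activation factor of 2 or more for CYP2C9 at a 5 µM dose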
Target sequence (P11712 whole entry, looked up): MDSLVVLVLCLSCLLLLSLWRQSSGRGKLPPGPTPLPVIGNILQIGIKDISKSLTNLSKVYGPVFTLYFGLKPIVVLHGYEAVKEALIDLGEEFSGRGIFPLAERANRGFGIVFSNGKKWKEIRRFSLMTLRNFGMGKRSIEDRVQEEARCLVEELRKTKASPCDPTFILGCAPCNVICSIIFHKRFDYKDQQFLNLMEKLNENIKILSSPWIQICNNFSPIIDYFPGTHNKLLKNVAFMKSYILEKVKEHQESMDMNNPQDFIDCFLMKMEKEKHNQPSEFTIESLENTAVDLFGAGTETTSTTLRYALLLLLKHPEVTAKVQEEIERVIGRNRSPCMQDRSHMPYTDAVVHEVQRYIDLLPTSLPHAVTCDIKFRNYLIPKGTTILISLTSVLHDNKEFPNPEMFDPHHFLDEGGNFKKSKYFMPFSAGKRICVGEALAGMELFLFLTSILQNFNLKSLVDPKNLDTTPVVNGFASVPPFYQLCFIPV
CYP2C19 act = activators of human cytochrome P450 2C19 | P33261 | 96,000 tested, under 10 active | recombinant CYP2C19, luciferin-H EGE luminescence; hits give high values; 0 = fully inhibited enzyme, 1 = untreated enzyme | AID 1025 | activation factor at 5 µM;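 active means activation factor of at least 2 at 5 µM in the primary screen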
CYP2C19 inh = human CYP2C19 inhibition; P33261; CYP2C19 Supersomes, luciferin-H EGE luminescence, 30 min; inhibition, % at 5 µM; 21% of 96,000 active; AID 778;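 active means CYP2C19 inhibition above a set limit at 5 µM in the primary screen, cut at about 50% in these data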
MRP-1 activ = activators of MRP-1; 0.61% of 140,000 active; AID 799; H69AR cells + doxorubicin, viability rescue, CellTiter-Glo; viability increase, % at 10 µM;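 active means viability gain under doxorubicin at or above a set limit, the compound median plus 3 SD, cut at about 4.7% in these data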;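 further: MRP-1 overexpressing cells given doxorubicin 25 µM after compound pretreatment; 18-22 h compound pretreatment then 72 h with doxorubicin before readout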
CYP2C9 inh = human CYP2C9 inhibition; CYP2C9 Supersomes, luciferin-H conversion, luminescence; inhibition, % at 5 µM; 20% of 96,000 active;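 active means blocking of liver enzyme CYP2C9 beyond about 50% at 5 µM, limit read from the data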
Of the large screens only hits and unclear results are named; the others gave an inactive call. Most compounds without a hit are left out; they make up all but 21% or so of the library.

COc1ccccc1C1/C(=C(/O)c2ccc(C)cc2)C(=O)C(=O)N1CC(C)O (configuration not stated)	none
Cn1c(-c2cccc(Br)c2)cnc1NCc1cccnc1	CYP2C19 inh 77, CYP2C9 inh 64
O=C(Nc1ccc(S(=O)(=O)N2CCCCC2)cc1)c1ccc(CN2CCc3ccccc3C2)cc1	CYP2C9 inh 68.0 (no result: MRP resist rev)
O=C(c1ccco1)N1CCN(C(=O)c2cc3sccc3n2Cc2ccccc2)CC1	CYP2C9 inh 89
Cc1ccc(C(C(=O)NCc2ccco2)N(Cc2ccco2)C(=O)CNC(=O)c2ccco2)cc1 (configuration not stated)	CYP2C19 inh 57
COc1ccc(C2CC(c3cc(OC)ccc3OC)n3nnnc3N2)cc1 (configuration not stated)	CYP2C19 inh 97.7, CYP2C9 inh 78.3
O=C(Nc1cccc(-c2nc3ccccc3[nH]2)c1)c1ccco1	CYP2C19 inh 82.4, CYP2C9 inh 71.9
CN(CC(=O)NCc1ccncc1)S(=O)(=O)c1ccc(F)cc1	CYP2C19 inh 90.8, CYP2C9 inh 82.3
Brc1ccc(-n2cccc2/C=N/n2cnnc2)cc1	CYP2C19 inh 74, CYP2C9 inh 53
O=C(CSc1nnnn1-c1cccnc1)NCc1cccs1	none
CS(=O)(=O)NCCSCc1ccc(Cl)cc1	none
Cc1ccc(C)n1-c1ccc(-n2cnnn2)cc1	CYP2C19 inh 73.6
COc1ccc(S(=O)(=O)CCc2nc3ccccc3s2)cc1	CYP2C19 inh 75.5
C=CCc1cccc(CNc2c(C)n(C)n(-c3ccccc3)c2=O)c1O	CYP2C19 inh 56
O=c1c2ccccc2c(C=NCCCN2CCOCC2)c(O)n1Cc1ccccc1	CYP2C19 inh 65, CYP2C9 inh 71
Cc1ccc(-n2nc(C)c(C3C(C#N)=C(N)OC4=C3C(=O)CC(C)(C)C4)c2Cl)cc1 (configuration not stated)	none (no result: MRP-1 activ)
Cc1cc(NC(=O)CNC(=O)C2CCCCC2)no1	none
Clc1ccc(CNCc2cccs2)cc1Cl	none (no result: MRP resist rev, CYP2C9 activ, CYP2C19 act, CYP2C19 inh, CYP2C9 inh)
CCc1nnc(SCc2ccc(C(=O)OC)o2)n1N	none
CCOC(=O)c1sc(NC(=O)C2CC2)nc1C	CYP2C19 inh 63.1, CYP2C9 inh 61.2
O=C(Nc1nc(-c2cc(Cl)sc2Cl)cs1)c1ccc(Br)s1	none (no result: MRP resist rev)
Cc1cccc(N2CCN(c3cccc(C)c3)C2c2cccnc2)c1	none
CCC1Oc2ccc(C)cc2N(CC(=O)NCc2cc(OC)ccc2OC)C1=O (configuration not stated)	CYP2C19 inh 73
CCc1ccc(-c2cc(C(=O)NN3CCOCC3)c3ccccc3n2)cc1	CYP2C9 inh 53.8 (no result: MRP resist rev)
COc1ccc(/C=N/NC(=O)c2ccc(NC(=O)c3ccccc3Br)cc2)cc1	none (no result: MRP resist rev, CYP2C9 activ, CYP2C19 act, CYP2C19 inh, CYP2C9 inh)
CCCCSc1nnc([C@H](C)NC(=O)OC(C)(C)C)o1	CYP2C19 inh 75.2
COC(=O)c1cccc(S(=O)(=O)N2CCCCC2)c1	CYP2C19 inh 58
CCOC(=O)COc1c(OC)cc(Cl)cc1C1NC(=O)NC(C)=C1C(C)=O (configuration not stated)	CYP2C19 inh 64.9, CYP2C9 inh 70.0
COc1ccc(S(=O)(=O)N2CCCC2C(=O)Nc2nnc(-c3cccnc3)s2)cc1 (configuration not stated)	CYP2C19 inh 99
COc1ccc([N+](=O)[O-])cc1NC(=O)c1cn(-c2ccc(Cl)cc2)c(=O)c2ccccc12	none (no result: MRP resist rev, CYP2C9 activ, CYP2C19 act, CYP2C19 inh, CYP2C9 inh)
Cc1ccc(CON=C2CCN(c3ncc(C(F)(F)F)cc3Cl)CC2)cc1	none (no result: MRP resist rev)
CCN(CC)C(=O)C(=O)N/N=C/c1ccc(Br)cc1	none (no result: MRP resist rev)
O=C1OC(Nc2ccc3c(c2)OCO3)c2ccccc21 (configuration not stated)	CYP2C19 inh 64
CC(=O)OCCCN1C(=O)c2ccc(Br)cc2C1=O	CYP2C19 inh 56.7
COc1ccc(Cn2nnnc2C(c2cc(OC)ccc2OC)N2CCC(C(N)=O)CC2)cc1 (configuration not stated)	none
O=C(OCc1cnc(Cl)s1)c1ccccc1Cl	CYP2C19 inh 77 (no result: MRP resist rev)
CC(=O)Nc1ccccc1NC(=O)CN(C)S(=O)(=O)c1ccc(C)cc1	CYP2C19 inh 80
COc1ccc(-n2ncc3c(NCc4cccs4)ncnc32)cc1	none
Cc1ccc(-n2c(SCC(=O)N3CCOCC3)nnc2-c2ccncc2)cc1	CYP2C19 inh 72
CC(=O)N=c1n(C)c2ccccc2n1CCOc1ccccc1	none (no result: MRP resist rev, CYP2C9 activ, CYP2C19 act, CYP2C19 inh, CYP2C9 inh)
Cc1ccccc1C(=O)O/N=C/c1c(N2CCOCC2)n(C)c2ccccc12	CYP2C9 inh 88 (no result: MRP resist rev)
COc1ccc(N2CCN(C(c3nnnn3CCc3ccccc3)C(C)C)CC2)cc1 (configuration not stated)	none
CCc1cccc(CC)c1NC(=O)COC(=O)c1ccc(F)c(S(=O)(=O)N(CC)CC)c1	none (no result: MRP resist rev, CYP2C9 activ, CYP2C19 act, CYP2C19 inh, CYP2C9 inh)
CS(=O)(=O)N(CC(=O)N1CCN(c2ccccc2)CC1)Cc1ccc(Cl)cc1	none
Cc1ccc(CNC(=O)C(NS(=O)(=O)c2cccs2)C(C)C)cc1 (configuration not stated)	CYP2C19 inh 85.4, CYP2C9 inh 52.3 (no result: MRP resist rev)
CCCOc1cccc(C(=O)Nc2ccc(Br)cc2F)c1	none (no result: MRP resist rev, CYP2C9 activ, CYP2C19 act, CYP2C19 inh, CYP2C9 inh)
O=C(COc1ccc(Br)cc1)N/N=C1/SCC(=O)N1Cc1ccccc1	none (no result: MRP resist rev, CYP2C9 activ, CYP2C19 act, CYP2C19 inh, CYP2C9 inh)
COc1cc(C)nc(NS(=O)(=O)c2ccc(C)cc2)n1	none (no result: MRP resist rev)
O=C(c1cc2ccccc2o1)N1CCN=C1SCc1cccc(F)c1	none
Cc1ccc2cc(C(c3nnnn3CC3CCCO3)N3CCc4ccccc4C3)c(=O)[nH]c2c1 (configuration not stated)	CYP2C9 inh 71
Cc1ccc(S(=O)(=O)N2CCOCC2)cc1NC(=O)COc1ncnc2ccccc12	none (no result: MRP resist rev, CYP2C9 activ, CYP2C19 act, CYP2C19 inh, CYP2C9 inh)
Cc1cccc(Nc2nc(NCc3ccco3)nc(N3CCOCC3)n2)c1	CYP2C19 inh 82, CYP2C9 inh 92
CCSc1ncnc2c1sc1nc3c(cc12)COC(C)(C)C3	none (no result: MRP resist rev, CYP2C9 activ, CYP2C19 act, CYP2C19 inh, CYP2C9 inh)
Cc1cc(C)n(-c2ccc(C(=O)OCC(=O)Nc3ccc(Cl)c(S(=O)(=O)N(C)C)c3)cc2)n1	CYP2C19 inh 83
Cc1sc2nc(C(C)C)nc(SCC(=O)N3CCN(C(=O)c4ccco4)CC3)c2c1C	CYP2C19 inh 80, CYP2C9 inh 92
CSc1ncc(Cl)c(C(=O)Nc2sc3c(c2C(=O)NCc2ccco2)CCCC3)n1	none (no result: MRP resist rev)
Cc1ccc(S(=O)(=O)N2CCN(S(C)(=O)=O)C2c2ccccc2)cc1 (configuration not stated)	CYP2C19 inh 64 (no result: MRP resist rev)
Cc1ccc(-c2cnc(N)n2C)cc1C	none
CCN(CC)CC(C)(C)NS(=O)(=O)c1ccc(Cl)cc1	none
COC(=O)[C@H](C)NC(=O)Nc1cc(OC)ccc1OC	none
COc1ccc(C2C(C#N)=C(N)OC3=C2C(=O)CCC3)c(OC)c1OC (configuration not stated)	none
CCOC(=O)c1nc(Nc2ccccc2)c2ccccc2n1	none
CCOC(=O)c1cccc2c(=O)c(C(=O)c3ccc(Cl)cc3)c(C(=O)OC)[nH]c12	none (no result: MRP resist rev, CYP2C9 activ, CYP2C19 act, CYP2C19 inh, CYP2C9 inh)

Compound activity (PubChem BioAssay)
